Values joined by “and” are separate entries in the source; they are usually repeats but may differ in a detail not shown here. Identical values can stand only once. Records with an inconclusive call do not appear. Entries that show only a call come without a potency. Some structures have more than one record in an assay (separate samples or runs), and their calls can disagree. Active and inactive are the calls of the source. Unless noted, calls follow the shape of the dose curve; as a rule, active = well fitted curve in the direction sought with a large enough effect in the repeat runs; inconclusive = weak or mixed curves; inactive = no such curve, though single readings can be large; an effect the other way counts as inactive or inconclusive.
Columns and labels:
[1] = qHTS assay to identify small molecule agonists of the NFkB signaling pathway - cell viability counter screen (AID 1159515; calls by dose curve; also: nearly all actives have a fitted effect of over 55% in size; also: potency is read from the fitted curve at half-maximal effect)
In short: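 Plate 2,000 NFkB-bla ME-180 cells/well; incubate overnight. Add compounds, 5 hr at 37 C. Add FRET substrate, 1.5 hr RT. Add CellTiter-Glo, 30 min RT; read luminescence.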

[2] = qHTS assay to identify small molecule agonists of the endoplasmic reticulum stress response signaling pathway - cell viability counter screen (AID 1159517; calls by dose curve; also: nearly all actives have a fitted effect of over 50% in size; also: potency is read from the fitted curve at half-maximal effect)
In short: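 After overnight attachment, ESRE-bla HeLa cells were treated with Tox21 library compounds for 5 hr. CellTiter-Glo luminescence, read 30 min post-addition at room temperature, reported viability.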

[3] = qHTS assay to identify small molecule antagonists of the retinoid-related orphan receptor gamma (ROR-gamma) signaling pathway - cell viability counter screen (AID 1159520); also: nearly all actives have a fitted effect of over 50% in size; also: potency is read from the fitted curve at half-maximal effect
In short: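 Cytotoxicity was read from cellular ATP (CellTiter-Glo luminescence) after 16 hr at 37 C with 1 uM doxycycline induction. The inducer was added 2 hr after compound transfer to Tet-on ROR gamma CHO cells.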

[4] = qHTS assay to identify small molecule agonists of the AP-1 signaling pathway - cell viability counter screen (AID 1159525; calls by dose curve; also: nearly all actives have a fitted effect of over 55% in size; also: potency is read from the fitted curve at half-maximal effect)
In short: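 Intracellular ATP by Cell Titer Glo luminescence (30 min, RT) in the same ME-180 AP-1-bla wells after the 5 h compound exposure at 37 °C. Normalised to tetra n-octyl ammonium bromide and DMSO controls.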

[5] = qHTS assay to identify small molecule antagonists of the retinoid acid receptor (RAR) signaling pathway - cell viability counter screen (AID 1159551); also: nearly all actives have a fitted effect of over 35% in size; also: potency is read from the fitted curve at half-maximal effect
In short: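 Viability of C3RL4 cells is quantified from ATP by luminescence after 6 h treatment at 37 C with compounds and 1 uM retinol.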

[6] = qHTS assay to identify small molecule antagonists of the estrogen related receptor (ERR) signaling pathway - cell viability counter screen (AID 1224818);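 also: viability measured after 17.5 h of compound exposure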
In short: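 Cytotoxicity check run alongside the ERR antagonist screen: cells exposed to test compounds 17.5 h at 37 C, viability taken as CellTiter-Fluor fluorescence intensity.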

[7] = qHTS assay to identify small molecule antagonists of the estrogen related receptor signaling pathway with the pleiotropic PPARgamma coactivator (PGC) cell viability counter screen (AID 1224822;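 also: viability read after 17.5 h compound exposure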)
In short: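 Viable cell signal (CellTiter-Fluor, 30 min, 37 C/5% CO2) was measured in PGC/ERR cells after a 17.5 h compound incubation.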

[8] = qHTS assay to identify small molecule agonists of the vitamin D receptor (VDR) signaling pathway - cell viability counter screen (AID 743224); also: nearly all actives have a fitted effect of over 50% in size; also: potency is read from the fitted curve at half-maximal effect
In short: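 In parallel with the bla FRET readout, cytotoxicity toward VDR-bla cells after 16 h compound exposure was assessed by CellTiter-Glo, with luminescence recorded after a 30 min room-temperature incubation.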

[9] = qHTS assay to identify small molecule antagonists of the vitamin D receptor (VDR) signaling pathway - cell viability counter screen (AID 743225); also: nearly all actives have a fitted effect of over 50% in size; also: potency is read from the fitted curve at half-maximal effect
In short: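 Same-well multiplex: following 16 h treatment of HEK 293T cells carrying a UAS-driven beta-lactamase reporter with compound and agonist (3 nM final), and a 2 h FRET substrate step, CellTiter-Glo was added and luminescence read after 30 min.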

[10] = qHTS assay to identify small molecule agonists of the endoplasmic reticulum stress response signaling pathway (AID 1159516; active = well fitted activation curve with a large enough effect in the signal ratio in the repeat runs, not every such curve was filed as active; the % refers to the signal ratio)
In short: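 Beta-lactamase expression from the ER stress response element in HeLa reporter cells is quantified with the LiveBLAzer B/G FRET substrate, read at 405 nm excitation after 2 hr at room temperature, following 5 hr compound treatment at 37 C.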

[11] = target: Retinoic acid receptor RXR-alpha (Homo sapiens) (UniProt P19793); experiment: qHTS assay to identify small molecule agonists of the RXR signaling pathway (AID 1159527; calls by dose curve; also: nearly all actives have a fitted effect of over 35% in size)
Chain of Retinoic acid receptor RXR-alpha (Homo sapiens) (P19793 whole entry, looked up): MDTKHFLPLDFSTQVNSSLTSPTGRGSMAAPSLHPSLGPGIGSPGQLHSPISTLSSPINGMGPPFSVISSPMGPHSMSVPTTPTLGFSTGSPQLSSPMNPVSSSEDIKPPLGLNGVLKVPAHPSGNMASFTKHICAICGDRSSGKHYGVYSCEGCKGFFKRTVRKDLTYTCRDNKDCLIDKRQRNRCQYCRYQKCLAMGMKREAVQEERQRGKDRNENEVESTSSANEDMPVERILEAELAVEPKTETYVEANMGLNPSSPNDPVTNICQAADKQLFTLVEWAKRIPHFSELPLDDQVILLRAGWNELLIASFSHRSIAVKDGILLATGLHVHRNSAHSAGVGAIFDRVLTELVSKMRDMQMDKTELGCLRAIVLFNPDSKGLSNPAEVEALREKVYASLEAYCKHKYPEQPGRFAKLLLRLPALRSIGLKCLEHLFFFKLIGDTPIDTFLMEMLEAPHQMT
In short: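 Compounds in DMSO were added to RXR-alpha-UAS-bla HEK 293T cells kept in 2% charcoal-stripped serum, and incubated 16 hr at 37 C with 5% CO2. Reporter signal came from a 2 hr B/G FRET substrate step.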

[12] = qHTS assay to identify small molecule agonists of the RXR signaling pathway - cell viability counter screen (AID 1159529); also: nearly all actives have a fitted effect of over 50% in size; also: potency is read from the fitted curve at half-maximal effect
In short: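 Counter screen: CellTiter-Glo luminescence. Cells: RXR-alpha-UAS-bla HEK 293T. Medium: 2% charcoal-stripped FBS. Treatment: 16 h, 37 C. Reagent incubation: 30 min, RT.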

[13] = qHTS assay to identify small molecule antagonists of the retinoic acid receptor (RAR) signaling pathway (AID 1159552; also: nearly all actives have a fitted effect of over 50% in size; also: potency is read from the fitted curve at half-maximal effect)
In short: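 Antagonism of retinol-induced RARE reporter activity was measured in C3RL4 cells. Exposure to compounds and 1 uM final retinol lasted 6 hr at 37 C, with luminescence as endpoint.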

[14] = qHTS assay to identify small molecule agonists of the retinoic acid receptor (RAR) signaling pathway (AID 1159553); conditions: C3RL4 RARE luciferase reporter, agonist, 6 h; activation: at 73.3 µM (top of the series) unless noted; also: potency is read from the fitted curve at half-maximal effect
In short: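 Compounds dissolved in DMSO were pinned onto C3RL4 cells seeded the previous day, and plates were held 6 hr at 37 C. RARE-driven luciferase output was then read by luminescence.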

[15] = qHTS assay to identify small molecule agonists of the AP-1 signaling pathway (AID 1159526; calls by dose curve)
[16] = target: Nuclear receptor ROR-gamma (Homo sapiens) (UniProt P51449); experiment: qHTS assay to identify small molecule antagonists of the retinoid-related orphan receptor gamma (ROR-gamma) signaling pathway (AID 1159521; also: nearly all actives have a fitted effect of over 50% in size; also: potency is read from the fitted curve at half-maximal effect)
In short: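 Inducible-expression reporter assay: doxycycline (1 uM final) switched on RORγ in CHO cells bearing a ROR response element-luciferase construct, with test compounds present from 2 h beforehand. Decreased luminescence after 16 h defined antagonist activity.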

SMILES	Potency [1]	Potency [2]	Potency [3]	Potency [4]	Potency [5]	outcome [6]	Potency [7]	Potency [8]	Potency [9]	Potency [10]	Potency [11]	Potency [12]	Potency [13]	Potency [14]	outcome [15]	Potency [16]
CCCCCCCCCC(CC)c1ccc(S(=O)(=O)O)cc1 (centres undefined)	48.9 µM (active) and 21.3 µM (active)	inactive and 21.3 µM (active) and 21.9 µM (active)	inactive	49.5 µM (active) [middle of 4 runs]	inactive	inactive	inactive	–	–	–	–	–	–	–	–	–
CC(C)COC(=O)c1ccccc1C(=O)OCC(C)C	inactive	–	inactive	inactive	inactive	–	–	inactive	inactive	inactive	inactive	inactive	inactive	inactive	–	–
C[N+](C)(C)C	inactive	–	inactive	inactive	inactive	–	–	inactive	inactive	inactive	inactive	inactive	–	inactive	inactive	–
CC(C)(c1ccccc1)c1ccc(O)cc1	43.3 µM (active) and 54.9 µM (active)	–	–	–	inactive	–	–	inactive	–	inactive	–	43.3 µM (active) and 54.9 µM (active)	61.1 µM (active)	inactive	–	60.6 µM (active)
O=C1C(Cl)=C(Cl)C(=O)c2ccccc21	21.9 µM (active) and 12.3 µM (active)	19.6 µM (active) and 49 µM (active)	5.46 µM (active) and 5.45 µM (active)	11 µM (active) and 19.5 µM (active)	21.8 µM (active) and 24.3 µM (active)	–	–	4.38 µM (active) and 9.77 µM (active)	6.94 µM (active) and 12.3 µM (active)	–	–	12.3 µM (active) and 17.4 µM (active)	21.8 µM (active) and 19.3 µM (active)	–	–	4.87 µM (active) and 12.2 µM (active)
CN(C)P(=O)(N(C)C)N(C)C	inactive	–	inactive	inactive	inactive	–	–	inactive	inactive	inactive	inactive	inactive	inactive	inactive	inactive	–
Oc1ccc(Cl)cc1Cl	inactive	–	inactive	inactive	inactive	–	–	inactive	inactive	inactive	inactive	inactive	inactive	inactive	inactive	–
COc1ccc(O)c(C(C)(C)C)c1	inactive	–	inactive	inactive	inactive	–	–	inactive	inactive	inactive	inactive	inactive	inactive	inactive	inactive	–
CCOP(=O)(O)OCC (tested in a mixture with another compound)	inactive and 54.5 µM (active)	–	inactive and 54 µM (active)	inactive and 48.6 µM (active)	inactive and 60.6 µM (active)	–	–	inactive and 17.2 µM (active)	–	inactive	inactive	inactive and 17.2 µM (active)	–	–	inactive	–
O=P(OCCCl)(OCCCl)OCCCl	inactive	–	inactive	inactive	inactive	–	–	inactive	inactive	inactive	inactive	inactive	inactive	inactive	inactive	–
CCC[CH2][Sn]([Cl])([Cl])[CH2]CCC	3.13 µM (active) and 2.45 µM (active)	–	155 nM (active) and 122 nM (active)	–	13.9 µM (active) and 27.3 µM (active)	–	–	249 nM (active) and 77.6 nM (active)	1.11 µM (active) and 275 nM (active)	–	–	1.76 µM (active) and 3.09 µM (active)	310 nM (active) and 344 nM (active)	–	–	77.9 nM (active) and 96.9 nM (active)
Cc1ccc(N=CN(C)C=Nc2ccc(C)cc2C)c(C)c1	54.9 µM (active) and inactive	–	inactive	54.9 µM (active) and inactive	inactive	–	–	39.1 µM (active) and 38.9 µM (active)	inactive	inactive	inactive	43.8 µM (active) and 43.6 µM (active) and inactive	inactive	inactive	inactive	–
O=[N+]([O-])/N=C1\NCCN1Cc1ccc(Cl)nc1	inactive	–	inactive	inactive	inactive	–	–	inactive	inactive	inactive	inactive	inactive	inactive	inactive	inactive	inactive
C[N+](C)(C)CC(=O)O	inactive	–	inactive	inactive	inactive	inactive	inactive	inactive	inactive	inactive	inactive	inactive	–	–	inactive	inactive
CCCCOCC1CO1 (centres undefined)	–	inactive	inactive	inactive	inactive	–	–	inactive	inactive	inactive	inactive	inactive	inactive	inactive	inactive	inactive
Oc1ccc(Cl)cc1Cc1ccccc1	54.9 µM (active) and 49.6 µM (active)	–	61.1 µM (active) and inactive	54.9 µM (active) and 44.2 µM (active)	55.1 µM (active) and inactive	inactive	inactive	inactive	–	inactive	–	49 µM (active) and 24.8 µM (active)	27.6 µM (active) and inactive	inactive	–	–
C[C@]12CC[C@H]3[C@@H](CCC4=CC(=O)CC[C@@H]43)[C@@H]1CC[C@@H]2O	inactive	–	inactive	inactive	inactive	–	–	inactive	inactive	inactive	inactive	inactive	48.1 µM (active)	inactive	inactive	inactive
COP(=S)(OC)Oc1ccc(Sc2ccc(OP(=S)(OC)OC)cc2)cc1	–	inactive	inactive	inactive	inactive	–	–	inactive	inactive	inactive	inactive	inactive	inactive	61.1 µM (active) and inactive	inactive	inactive
O=[N+]([O-])c1ccc(Cl)c([N+](=O)[O-])c1	49.7 µM (active) and 54.9 µM (active)	22.2 µM (active) and 49 µM (active)	49.3 µM (active) and 21.7 µM (active)	35.2 µM (active) and 34.7 µM (active)	–	–	–	14 µM (active) and 17.4 µM (active)	19.8 µM (active) and 19.5 µM (active)	–	–	24.9 µM (active) and 24.5 µM (active)	13.9 µM (active) and 12.2 µM (active)	–	–	6.21 µM (active) and 6.86 µM (active)
